PMC5540273 (PLoS ONE, 2017)

Assays:
Conditions in all cases: concentration: 1 μM, replicates: in singlicate; n = 1
MTOR = system: MTOR
MUSK = system: MUSK
MYLK2 = system: MYLK2
MYLK4 = system: MYLK4
MYLK = system: MYLK
MYO3A = system: MYO3A
MYO3B = system: MYO3B
NDR1 = system: T1, NDR1
T1 construct: gene STK38

NDR2 = system: NDR2
NEK10 = system: NEK10
NEK11 = system: NEK11
NEK1 = system: NEK1
NEK2 = system: NEK2
NEK3 = system: NEK3
NEK4 = system: NEK4
NEK5 = system: NEK5
NEK6 = system: NEK6
NEK7 = system: NEK7
NEK9 = system: NEK9
NIK = system: T2, NIK
T2 construct: gene MAP3K14
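Also: KINOMEscan kinase panel screen.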

Row | SMILES | %Inh (MTOR) | %Inh (MUSK) | %Inh (MYLK2) | %Inh (MYLK4) | %Inh (MYLK) | %Inh (MYO3A) | %Inh (MYO3B) | %Inh (NDR1) | %Inh (NDR2) | %Inh (NEK10) | %Inh (NEK11) | %Inh (NEK1) | %Inh (NEK2) | %Inh (NEK3) | %Inh (NEK4) | %Inh (NEK5) | %Inh (NEK6) | %Inh (NEK7) | %Inh (NEK9) | %Inh (NIK)
1 | O=C(Nc1n[nH]c2nc(-c3cccc(O)c3)ccc12)C1CC1 [SB-711805] | 0% | 0% | 97.2% | 13% | 98.4% | 18% | 0% | 0% | 0% | 0% | 7% | 4% | 2% | 19% | 0% | 0% | 0% | 0% | 8% | 8%
2 | CCn1c(-c2nonc2N)nc2c(-c3ccccc3)ncc(OCCCN)c21.O=C(O)C(F)(F)F.O=C(O)C(F)(F)F [GSK260205] | 20% | 0% | 0% | 0% | 33% | 27% | 0% | 23% | 0% | 9% | 1% | 0% | 1% | 7% | 21% | 1% | 0% | 0% | 0% | 30%
3 | Cl.O=C(Nc1ccc(Oc2ccc3[nH]c(NC(=O)c4ccco4)nc3c2)cc1)Nc1cc(C(F)(F)F)ccc1F [GW683134] | 5% | 98.6% | 75% | 3% | 0% | 0% | 9% | 0% | 0% | 0% | 0% | 0% | 2% | 0% | 0% | 0% | 0% | 0% | 79% | 13%
4 | COc1ccc(NC(=O)c2ccoc2)cc1-c1ccc(C(=O)NCC2CC2)cc1 [GW810437] | 36% | 0% | 0% | 0% | 0% | 7% | 21% | 32% | 16% | 16% | 0% | 0% | 0% | 37% | 0% | 0% | 0% | 0% | 7% | 40%
5 | Fc1cc(Cl)ccc1Nc1ccnc2cc(-c3ccc(CN4CCOCC4)o3)ccc12 [GW560109] | 1% | 0% | 8% | 1% | 47% | 0% | 1% | 0% | 0% | 0% | 0% | 0% | 13% | 0% | 15% | 1% | 0% | 3% | 0% | 4%
6 | Fc1cc(Cl)ccc1Nc1ccnc2cc(-c3ccc(CN4CCSCC4)o3)ccc12 [GW560106] | 6% | 0% | 13% | 0% | 38% | 38% | 0% | 12% | 31% | 15% | 22% | 0% | 1% | 5% | 0% | 9% | 0% | 0% | 5% | 28%
7 | CC(C)NCC(Cc1ccccc1)NC(=O)c1cc(Br)c(-c2ccnc3[nH]ccc23)s1.Cl.Cl (centres unmarked) [GSK1383281] | 6% | 0% | 1% | 79% | 56% | 19% | 0% | 90.3% | 65% | 2% | 0% | 91.9% | 13% | 16% | 0% | 68% | 0% | 0% | 0% | 0%
8 | NCCC(NC(=O)c1cc(Br)c(-c2ccnc3[nH]ccc23)s1)c1ccccc1.O=C(O)C(F)(F)F.O=C(O)C(F)(F)F (centres unmarked) [GSK1307810] | 12% | 11% | 8% | 99.9% | 34% | 0% | 0% | 96.7% | 96.7% | 9% | 30% | 71% | 19% | 0% | 0% | 96.3% | 3% | 0% | 4% | 49%
9 | CN(c1ccc(F)c(NC(=O)c2cccc(OC(C)(C)C#N)c2Cl)c1)c1ccc2nc(NC(=O)C3CC3)sc2n1 | 0% | 0% | 0% | 0% | 30% | 0% | 0% | 0% | 29% | 0% | 0% | 3% | 0% | 7% | 1% | 0% | 0% | 8% | 5% | 0%
10 | CN(c1ccc(NC(=O)Nc2cccc(Cl)c2)cc1)c1ccnc(N)n1.Cl [GW830707] | 13% | 72% | 0% | 6% | 0% | 3% | 36% | 10% | 25% | 1% | 28% | 0% | 16% | 0% | 0% | 7% | 14% | 0% | 3% | 9%
